# In the library only some 11% were active in any assay of this set; here they are far more common.
# Pf growth 48h – inhibits P. falciparum growth in the first generation, 48 h | P. falciparum luciferase growth in erythrocytes, 48 h | Potency, µM (titrated, usually from 28.7 µM), inactives show at the highest dose activity change, negative = inhibition, usual class: inhibitors | 310,000 tested, 5.9% active
#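 Luminescence readout; reporter = integrated firefly luciferase in P. falciparum. RBC culture at 2% hematocrit, 0.1% parasitemia final, 37 C/5% CO2; decreased signal taken as growth inhibition.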
# HCV inhibitor – HCV inhibition; Huh7.5.1 HCVcc-Cre infection, luciferase reporter, 44 h; Potency, µM (top dose mostly 41.8 µM), inactives show at the highest dose activity change, negative = inhibition, most hits filed as inhibitors; AID 651820; 340,000 tested, 3.4% active
#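 Reporter virus HCVcc-Cre (~0.5 moi) infects cells exposed to compound; seeding density 1,000 cells/well with 4 h settling beforehand. Luminescence, 15 sec read, taken 44 h post-infection following a 15 min RT substrate incubation.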
# AMA1 RON2 block – inhibitors of Plasmodium falciparum AMA1-RON2 interaction | Potency, µM (series often up to 58.2 µM), without a hit: at the highest dose activity change, negative = inhibition, usual class: inhibitors | AlphaScreen AMA1-biotinylated RON2 peptide binding | 360,000 tested, 0.2% active;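 further: 0% = vehicle wells and -100% = peptide control; nearly all actives have a fitted effect of over 45% in size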
#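 AMA1 (3D7) with his tag at 25 nM final met compounds first, then biotinylated RON2 peptide at 25 nM; detection used donor plus acceptor beads, 10 µg/mL apiece, read by AlphaScreen after 30 min at room temperature.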
# Pf growth 96h – P. falciparum growth inhibition at 96 hours; P. falciparum luciferase reporter growth, 96 h; Potency, µM (series often up to 28.7 µM), for the others: top-dose activity change, negative = inhibition, usual class: inhibitors; 320,000 tested, 6.9% active
#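 Delayed-death screen, second-generation endpoint: infected erythrocytes, 2% hematocrit, 0.05% parasitemia final; 96 hours at 37 C, 5% CO2; luciferase detection reagent; luminescence decrease equals reduced growth.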
# Numbers without * were called inactive; ? = inconclusive; . = no result shown; ! = a repeat was not active; [ ] = another dose, or the depositor's remark. The call rests on the fitted dose curve; in most records, active means well fitted curve in the direction sought with a large enough effect; inconclusive means small, poorly fitted or top-dose-only effect, or another doubt; inactive means no such curve, though single readings can be large; an effect the other way counts as inactive or inconclusive. Unless noted, on the % scale 0 is the no-effect control and ±100 the full control effect; potency means the concentration at half of the fitted maximal effect.
SMILES,Pf growth 48h,HCV inhibitor,AMA1 RON2 block,Pf growth 96h
ON=C1c2ccccc2-c2ccccc21,.,?,7.4%,49.3%
C#CCOCCOCCOCCNc1nc(N2CCN(C(=O)Cn3cc(CC(C)O)nn3)CC2)nc(N2CCN(C(=O)[C@H]([C@@H](C)O)n3cc(CCCCN)nn3)CC2)n1 (some centres undefined),.,6.6%,-1.5%,.
O=C(c1ccco1)N1CCN(c2ccc([N+](=O)[O-])c(N3CCOCC3)c2)CC1,?,?,11.7%,?
Cc1ccc(NC(=O)CC2(CC(=O)O)CCCC2)c(C)c1,2.6%[0.00184 µM],11.7%,7.8%,4.15µM*
O=C(c1cccs1)N1CCC(c2nc3c(nnn3Cc3cccc(Cl)c3)c(=O)[nH]2)CC1,4.65µM*,22.1%,-6.0%,13.5%
Cc1ccc(N(C(=O)Cn2nnc(-c3ccc(C)o3)n2)C(C(=O)NC2CCCC2)c2ccncc2)cc1 (centres undefined),0.0%,19.3%,-3.7%,10.4µM*
CCc1nc2c(OCc3cccc(Cl)c3)cccn2c1N(C)C(C)=O,.,.,-2.2%,.
COc1ccc(OC)c(NC(=O)CSc2nncc(=O)n2N)c1,-3.7%,9.1%,48.1%,33.8%
CN(Cc1ccccc1)C(=O)c1ccc(NC(=O)Cc2ccc(NC(=O)C3CCN(S(=O)(=O)c4cccc([N+](=O)[O-])c4)CC3)cc2)cc1,.,12.6µM*,-7.4%,.
CC1(C)CSC(=NCc2ccccc2)N1,17.8%,10µM*,-3.6%,-14.0%
C=CCN1C(=O)/C(=C/c2ccc(O)cc2)S/C1=N/c1nccs1,-20.8%,?,-8.7%,?
CC(C)(C)c1ccc(-c2csc(NNC3=NCCCCC3)n2)cc1,10.4µM*,25.1µM*,-27.2%,.
CCOc1cc(NC(=O)c2ccccn2)c(OCC)cc1NC(=O)c1ccccc1,-13.6%,-4.3%,-1.6%,43.5%
Nc1c(C(=O)NCc2ccco2)c2nc3ccccc3nc2n1CCN1CCCCC1,?,?,49.2%,9.28µM*
Cc1ccc(C2c3c(-c4ccccc4O)n[nH]c3C(=O)N2Cc2ccncc2)cc1 (centres undefined),?,?,54.7%,?
C[C@H]1[C@H](C)CC[C@]2(C)CC[C@]3(C)C(=CC[C@@H]4[C@@]5(C)CC[C@@H](O)[C@](C)(C(=O)O)[C@@H]5CC[C@]43C)[C@H]12,?,.,.,13.1µM*
O=C(N/N=C/c1cn(-c2ccccc2)nc1-c1ccccc1)c1ccco1,3.29µM*,?,-4.2%,37.3%
O=S(=O)(Nc1ccc(Cl)c(Cl)c1)N1CCOCC1,7.2%,23.5%,12.7%,4.65µM*
CN1C(=O)CCC1c1cccnc1 (centres undefined),-5.1%,.,.,1.07µM*
NC(=O)c1ccccc1NC(=O)C1CCCO1 (centres undefined),0.8%,23.6%,-7.9%,10.4µM*
O=C(NC(Cc1ccccc1)C(=O)O)/C(=C/c1ccc(Br)cc1)NC(=O)c1ccc(Br)o1 (centres undefined),7.5%,17.4%,17.0%,18.5%
Cc1ccc(CN2C(=O)/C(=C\c3ccc(C(=O)NCc4cccnc4)cc3)Oc3ccccc32)cc1,?,0.0%,.,1.65µM*
CCOC(=O)N1CCC(N2C(=O)c3ccccc3C2Nc2c(C)cccc2C)CC1 (centres undefined),.,6.7%,-8.0%,?
CN1C(=O)C(=Cc2ccccc2OCc2ccc(Cl)cc2)C(=O)N(C)C1=O,29.1%,11.0%,3.5%,1.04µM*
O=C(NCCCn1ccnc1)c1ccc(N2CCCCC2)c([N+](=O)[O-])c1,-24.7%,?,-7.0%,?
SMILES,Pf growth 48h,HCV inhibitor,AMA1 RON2 block,Pf growth 96h
COc1ccc(OC)c(NC(=O)C(C)Oc2ccc(Br)cc2)c1 (centres undefined),?,11.2µM*,?,?
Cc1ccccc1-c1nc(CN(C)C(C)c2ccon2)c(C)o1 (centres undefined),-3.6%,-23.6%,0.7%,2.33µM*
O=C(NCc1ccccc1)c1ccc(C(=O)N(C2CCCCC2)C2CCCCC2)cc1,.,?,8.6%,9.28µM*
O=C(NCCN1CCOCC1)c1cc(Br)ccc1Cl,22.7%,13.8%,-9.3%,24.1%
CCN(CCCNC(=O)C1CCN(C(=O)c2cc3sccc3n2C)CC1)Cc1ccccc1,?,-0.5%,15.9%,?
CCCc1cc(-c2[nH]ncc2-c2ccc3c(c2)OCCCO3)c(O)cc1O,?,11.2µM*,14.4%,13.1µM*
CCOc1ccccc1CNC(=O)CCC(=O)N1Cc2ccccc2Oc2ncccc21,-15.1%,-7.5%,10.2%,9.28µM*
COC(=O)C1=C(N)N(c2ccccc2C(F)(F)F)C2=C(C(=O)CCC2)C1c1ccc2c(c1)OCO2 (centres undefined),3.7µM*,?,0.8%,7.38µM*
COc1ccc(OC)c(CCNC(=O)c2ccc3c(c2)N(Cc2ccc(F)cc2)CCS3)c1,?,?,-12.3%,?
Clc1ccc(-c2cn3c(n2)-c2ccccc2C3)cc1Cl,117.0%,?,-6.6%,0.0%
Cc1ccc(F)cc1NC(=O)c1sc2ncn(CC(=O)N3CCN(c4ccccn4)CC3)c(=O)c2c1C,12.1%,14.7%,13.2%,14.7µM*
Fc1ccc(C(c2ccc(F)cc2)N2CCN(C/C=C/c3ccccc3)CC2)cc1,13.1µM*,1.58µM*!,?,?
Cc1ccc(CN(Cc2ccccc2)C(=S)NCC(=O)NCc2cccnc2)o1,11.7µM*,10.0%,-0.1%,-4.6%
c1ccc(-c2ccc(-c3nc(-c4cccnc4)no3)cc2)cc1,.,?,4.4%,14.0%
COc1ccc(-c2cc(C(=O)N(C)CC(=O)Nc3ccccc3Br)c3ccccc3n2)cc1OC,8.28µM*,20µM*,9.6%,9.28µM*
Cc1cc(C(=O)COC(=O)Cc2n[nH]c(=O)c3ccccc23)c(C)n1-c1cccc(C(F)(F)F)c1,9.28µM*,?,-2.1%,2.94µM*
Cc1c(C)[n+](=O)c(-c2ccc(Br)cc2)c(C)n1[O-],64.0%,10.8%,-6.9%,2.3%
CCN1CN(Cc2ccco2)CNC1=S,-12.2%,-3.2%,-25.3%,31.0%
Clc1ccc(/C=N/N2CCN(Cc3ccccc3)CC2)cc1,33.8%,12.1%,-27.7%,19.7%
C#CCOCCOCCOCCNc1nc(N2CCN(C(=O)CCCCCCCCCCNC(=O)Cn3cc(C[C@@H](C)O)nn3)CC2)nc(N2CCN(C(=O)CCCCCCCCCCNC(=O)[C@H](CCCCN)n3cc(C[C@@H](C)CC)nn3)CC2)n1,0.329µM*,?,-25.2%,0.465µM*
c1ccc(Nc2ncnc3sc4c(c23)CCC4)cc1,4.8%,?,10.1%,0.7%
CCOC(=O)/C(=C/C=C1\Sc2cc(C)c(C)cc2N1CC)C(C)=O,?,11.2µM*,0.8%,0.8%
